# Data from ChEMBL document CHEMBL3988442, “University of Dundee, Small-Polar-MMV Screening Library” (2021).
# For some assays here: Results with a measured potency or affinity are listed apart.
# What was measured:
# Set-up in all cases: scale not given: direction of the effect not stated beside the values
# [1] = target: Protein translocase subunit SecA (Escherichia coli (strain K12)) (UniProt P10408); experiment: Assay to Identify E. coli SecA ATPase Inhibitors; type: functional; details: 30 µM
# [2] = target: T1, Ubiquitin-activating enzyme e1, putative (Leishmania donovani (strain BPK282A1)) (UniProt E9BSI1); experiment: Leishmania donovani Ubiquitin Activating Enzyme (LdE1); type: functional; details: 30 µM
# T1 sequence (whole entry): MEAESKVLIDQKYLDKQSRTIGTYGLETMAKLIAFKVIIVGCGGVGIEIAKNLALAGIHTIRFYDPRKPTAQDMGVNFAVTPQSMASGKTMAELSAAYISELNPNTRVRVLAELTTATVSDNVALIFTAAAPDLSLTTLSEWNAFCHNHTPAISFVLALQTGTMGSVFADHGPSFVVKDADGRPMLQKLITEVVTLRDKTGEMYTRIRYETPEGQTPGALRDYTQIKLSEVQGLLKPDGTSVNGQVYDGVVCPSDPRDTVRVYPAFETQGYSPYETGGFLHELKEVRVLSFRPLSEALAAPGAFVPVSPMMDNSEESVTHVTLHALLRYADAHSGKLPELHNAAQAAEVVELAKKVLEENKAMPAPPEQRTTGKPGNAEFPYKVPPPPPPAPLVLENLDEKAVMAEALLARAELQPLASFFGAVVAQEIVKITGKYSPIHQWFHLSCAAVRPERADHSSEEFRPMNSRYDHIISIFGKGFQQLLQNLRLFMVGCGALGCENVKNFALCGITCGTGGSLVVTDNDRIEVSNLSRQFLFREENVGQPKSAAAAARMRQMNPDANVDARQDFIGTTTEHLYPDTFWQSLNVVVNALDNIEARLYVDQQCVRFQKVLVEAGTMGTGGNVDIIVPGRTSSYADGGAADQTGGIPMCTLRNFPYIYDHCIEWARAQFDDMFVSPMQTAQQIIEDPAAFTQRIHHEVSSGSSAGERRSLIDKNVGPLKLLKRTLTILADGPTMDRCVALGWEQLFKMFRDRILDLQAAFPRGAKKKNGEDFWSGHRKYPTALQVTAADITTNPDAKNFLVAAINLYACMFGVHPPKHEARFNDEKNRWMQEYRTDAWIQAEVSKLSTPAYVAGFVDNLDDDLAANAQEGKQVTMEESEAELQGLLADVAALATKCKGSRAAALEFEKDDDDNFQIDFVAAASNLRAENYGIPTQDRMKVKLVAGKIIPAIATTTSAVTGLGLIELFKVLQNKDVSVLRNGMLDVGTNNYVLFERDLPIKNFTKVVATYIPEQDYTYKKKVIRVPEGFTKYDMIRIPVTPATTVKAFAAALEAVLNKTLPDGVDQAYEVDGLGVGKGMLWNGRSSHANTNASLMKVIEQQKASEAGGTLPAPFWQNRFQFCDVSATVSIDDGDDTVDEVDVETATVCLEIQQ
# [3] = target: AMP-activated protein kinase, AMPK (Homo sapiens) (UniProt P54646+O43741+P54619+Q9UGJ0+Q9Y478+Q13131+Q9UGI9); experiment: AMP-dependent Kinase enzyme assay. An in vitro enzyme assay that detects ADP turnover that is directly proportional to AMPK activity. This uses naive AMPK that is activated during the assay with MK-8722; type: functional; details: 30 µM
# [4] = target: Sialic acid-binding Ig-like lectin 9 (Homo sapiens) (UniProt Q9Y336); experiment: Hs-Siglec9 ALPHAscreen SOP 20170721; details: 10 µM
# Trypanosoma cruzi = experiment: Trypanosoma cruzi phosphomannomutase and mannose-1-phosphate guanylyltransferase assay; type: functional; details: 10 µM
# [5] = target: T2, Arginase-2, mitochondrial (Homo sapiens) (UniProt P78540); experiment: in vitro enzyme assay to detect the production of urea directly proportional to the activity of Arginase II; type: functional; details: 33.3 µM; also: in the data most compounds retested in dose-response had high values
# T2 sequence (whole entry): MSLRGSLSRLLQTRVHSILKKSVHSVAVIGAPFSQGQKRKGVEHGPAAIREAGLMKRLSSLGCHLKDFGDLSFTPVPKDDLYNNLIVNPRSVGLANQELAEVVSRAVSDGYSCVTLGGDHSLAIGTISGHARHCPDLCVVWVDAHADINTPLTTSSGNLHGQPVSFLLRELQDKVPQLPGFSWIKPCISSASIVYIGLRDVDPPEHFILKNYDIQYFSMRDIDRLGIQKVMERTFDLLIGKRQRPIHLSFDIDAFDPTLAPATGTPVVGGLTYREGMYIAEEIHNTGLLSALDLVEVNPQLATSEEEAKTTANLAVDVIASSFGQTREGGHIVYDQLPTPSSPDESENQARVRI
# [6] = target: T3, Proteasome subunit beta (Trypanosoma cruzi) (UniProt O96673); experiment: Trypanosoma cruzi proteasome chymotrypsin-like activity (TcProtChymo) assay.; also: in the data most compounds retested in dose-response had high values; type: functional; details: 9.37 µM
# T3 sequence (whole entry): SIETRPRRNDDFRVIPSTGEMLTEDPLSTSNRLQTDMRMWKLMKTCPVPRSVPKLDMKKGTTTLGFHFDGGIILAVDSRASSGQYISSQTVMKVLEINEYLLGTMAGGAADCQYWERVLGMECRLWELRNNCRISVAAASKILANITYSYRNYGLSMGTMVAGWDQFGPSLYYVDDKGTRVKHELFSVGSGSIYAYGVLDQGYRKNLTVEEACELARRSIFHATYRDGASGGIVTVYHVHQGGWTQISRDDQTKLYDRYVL
# Homo sapiens = species: Homo sapiens; experiment: To identify inhibition of the IFN signalling (Jak-Stat) pathway via expression of an eGFP reporter gene under the control of an IFN-stimulated response element (ISRE) containing MxA promoter.; type: functional; details: 30 µM
# [7] = target: T4, Tyrosyl-tRNA synthetase, putative (Trypanosoma cruzi (strain CL Brener)) (UniProt Q4DSP6); experiment: Trypanosoma cruzi tyrosyl tRNA synthetase (TcYRS) _High Tyrosine SOP; type: functional; details: 30 µM; also: in the data most compounds retested in dose-response had high values
# T4 sequence (whole entry): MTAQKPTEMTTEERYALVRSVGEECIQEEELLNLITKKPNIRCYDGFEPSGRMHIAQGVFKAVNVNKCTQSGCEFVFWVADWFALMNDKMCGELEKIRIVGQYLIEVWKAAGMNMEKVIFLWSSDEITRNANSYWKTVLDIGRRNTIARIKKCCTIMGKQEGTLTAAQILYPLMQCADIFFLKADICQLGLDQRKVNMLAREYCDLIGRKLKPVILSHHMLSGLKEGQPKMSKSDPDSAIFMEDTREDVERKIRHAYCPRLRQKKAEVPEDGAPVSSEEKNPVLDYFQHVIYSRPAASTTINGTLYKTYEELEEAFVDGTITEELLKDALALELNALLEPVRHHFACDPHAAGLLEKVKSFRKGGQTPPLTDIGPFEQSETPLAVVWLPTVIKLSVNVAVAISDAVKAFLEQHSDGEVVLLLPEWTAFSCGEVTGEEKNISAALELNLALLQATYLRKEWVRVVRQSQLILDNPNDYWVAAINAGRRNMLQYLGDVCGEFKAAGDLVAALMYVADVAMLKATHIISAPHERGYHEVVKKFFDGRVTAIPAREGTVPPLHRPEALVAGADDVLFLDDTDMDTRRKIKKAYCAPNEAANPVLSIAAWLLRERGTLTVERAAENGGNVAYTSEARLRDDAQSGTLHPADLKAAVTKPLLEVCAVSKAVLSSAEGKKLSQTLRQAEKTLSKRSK
# [8] = target: T4, Tyrosyl-tRNA synthetase, putative (Trypanosoma cruzi (strain CL Brener)); experiment: Trypanosoma cruzi tyrosyl tRNA synthetase (TcYRS) SOP; type: functional; details: 30 µM
# [9] = target: Chromo domain-containing protein 1 (Saccharomyces cerevisiae (strain ATCC 204508 / S288c) (Baker's yeast)) (UniProt P32657); experiment: ScCHD-1 Enzyme Inhibition Assay; type: functional; details: 30 µM; also: in the data most compounds retested in dose-response had high values
# Chain of Chromo domain-containing protein 1 (Saccharomyces cerevisiae (strain ATCC 204508 / S288c) (Baker's yeast)) (P32657 whole entry, the tested form may be a part): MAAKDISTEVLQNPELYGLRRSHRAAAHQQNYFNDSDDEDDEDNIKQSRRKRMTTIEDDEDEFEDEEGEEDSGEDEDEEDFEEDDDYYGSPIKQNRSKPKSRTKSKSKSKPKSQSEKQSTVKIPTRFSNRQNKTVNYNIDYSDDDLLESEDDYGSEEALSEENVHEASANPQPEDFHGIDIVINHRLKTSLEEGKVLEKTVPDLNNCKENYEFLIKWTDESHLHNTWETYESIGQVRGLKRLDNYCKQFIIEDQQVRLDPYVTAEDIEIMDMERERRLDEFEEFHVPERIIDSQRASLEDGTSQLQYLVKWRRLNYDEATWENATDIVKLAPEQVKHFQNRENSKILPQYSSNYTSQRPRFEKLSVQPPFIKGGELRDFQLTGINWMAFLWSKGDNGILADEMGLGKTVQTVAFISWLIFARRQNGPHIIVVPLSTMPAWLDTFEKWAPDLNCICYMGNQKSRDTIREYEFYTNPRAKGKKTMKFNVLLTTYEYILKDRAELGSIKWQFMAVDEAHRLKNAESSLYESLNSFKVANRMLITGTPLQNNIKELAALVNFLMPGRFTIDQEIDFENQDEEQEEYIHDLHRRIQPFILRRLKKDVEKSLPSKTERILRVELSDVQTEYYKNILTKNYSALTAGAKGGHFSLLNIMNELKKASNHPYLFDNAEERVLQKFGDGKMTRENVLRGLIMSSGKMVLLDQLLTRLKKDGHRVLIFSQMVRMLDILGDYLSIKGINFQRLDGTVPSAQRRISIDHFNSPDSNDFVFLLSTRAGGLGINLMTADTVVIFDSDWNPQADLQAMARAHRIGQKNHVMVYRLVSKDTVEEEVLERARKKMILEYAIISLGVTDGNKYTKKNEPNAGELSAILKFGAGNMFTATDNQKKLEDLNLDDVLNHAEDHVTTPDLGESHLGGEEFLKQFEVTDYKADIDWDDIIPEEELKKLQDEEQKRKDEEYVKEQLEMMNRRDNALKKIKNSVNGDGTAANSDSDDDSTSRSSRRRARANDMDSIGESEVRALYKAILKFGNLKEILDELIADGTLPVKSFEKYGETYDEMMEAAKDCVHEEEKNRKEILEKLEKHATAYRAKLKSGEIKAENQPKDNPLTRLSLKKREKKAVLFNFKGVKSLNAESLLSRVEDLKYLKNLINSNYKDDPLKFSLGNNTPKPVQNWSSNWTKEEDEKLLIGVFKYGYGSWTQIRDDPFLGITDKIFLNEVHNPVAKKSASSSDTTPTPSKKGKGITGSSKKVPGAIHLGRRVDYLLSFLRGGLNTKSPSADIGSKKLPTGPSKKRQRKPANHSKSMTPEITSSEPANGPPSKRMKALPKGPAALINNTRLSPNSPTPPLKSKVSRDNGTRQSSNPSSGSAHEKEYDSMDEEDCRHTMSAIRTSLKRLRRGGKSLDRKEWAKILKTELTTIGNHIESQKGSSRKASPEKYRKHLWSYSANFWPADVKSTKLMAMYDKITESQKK
# Chain of Protein translocase subunit SecA (Escherichia coli (strain K12)) (P10408 whole entry): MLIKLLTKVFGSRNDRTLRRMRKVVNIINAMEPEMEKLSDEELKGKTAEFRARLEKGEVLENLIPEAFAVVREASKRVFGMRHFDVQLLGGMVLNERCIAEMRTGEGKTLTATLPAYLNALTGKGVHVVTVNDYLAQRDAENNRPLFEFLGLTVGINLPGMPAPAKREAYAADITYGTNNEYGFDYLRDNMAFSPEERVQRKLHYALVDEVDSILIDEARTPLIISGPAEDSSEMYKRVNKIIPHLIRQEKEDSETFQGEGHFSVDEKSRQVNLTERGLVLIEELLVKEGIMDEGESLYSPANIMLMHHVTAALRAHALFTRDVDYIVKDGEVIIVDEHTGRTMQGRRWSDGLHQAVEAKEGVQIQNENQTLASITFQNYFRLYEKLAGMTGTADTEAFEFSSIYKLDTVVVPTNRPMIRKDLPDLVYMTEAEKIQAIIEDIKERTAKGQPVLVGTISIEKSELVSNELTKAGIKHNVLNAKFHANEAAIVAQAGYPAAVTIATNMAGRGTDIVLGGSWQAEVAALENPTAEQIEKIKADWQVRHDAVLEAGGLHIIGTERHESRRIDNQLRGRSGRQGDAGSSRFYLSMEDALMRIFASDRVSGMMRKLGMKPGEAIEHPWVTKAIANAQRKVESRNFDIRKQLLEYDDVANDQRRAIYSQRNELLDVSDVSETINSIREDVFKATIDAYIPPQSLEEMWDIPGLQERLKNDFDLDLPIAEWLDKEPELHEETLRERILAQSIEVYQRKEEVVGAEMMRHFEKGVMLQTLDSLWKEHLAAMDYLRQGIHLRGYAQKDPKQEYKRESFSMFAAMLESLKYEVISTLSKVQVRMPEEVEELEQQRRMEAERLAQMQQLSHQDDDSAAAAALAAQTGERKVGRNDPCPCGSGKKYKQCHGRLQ
# Chain of Sialic acid-binding Ig-like lectin 9 (Homo sapiens) (Q9Y336 whole entry): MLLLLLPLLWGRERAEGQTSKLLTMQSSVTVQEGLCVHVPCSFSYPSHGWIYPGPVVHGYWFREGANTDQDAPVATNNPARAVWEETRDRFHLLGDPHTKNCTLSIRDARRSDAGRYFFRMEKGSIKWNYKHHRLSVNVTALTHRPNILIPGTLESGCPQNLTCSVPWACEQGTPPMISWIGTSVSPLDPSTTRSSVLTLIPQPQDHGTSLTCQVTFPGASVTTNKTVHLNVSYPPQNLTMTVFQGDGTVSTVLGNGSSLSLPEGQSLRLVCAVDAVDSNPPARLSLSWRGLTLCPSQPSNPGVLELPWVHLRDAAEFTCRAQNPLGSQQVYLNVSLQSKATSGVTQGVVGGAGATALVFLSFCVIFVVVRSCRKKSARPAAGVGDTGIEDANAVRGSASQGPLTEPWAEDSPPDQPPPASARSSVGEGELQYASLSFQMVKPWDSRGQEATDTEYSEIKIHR
Compound,Percent Effect [1] [%],Percent Effect [2] [%],Percent Effect [3] [%],Percent Effect [4] [%],Percent Effect (Trypanosoma cruzi) [%],Percent Effect [5] [%],Percent Effect [6] [%],Percent Effect (Homo sapiens) [%],Percent Effect [7] [%],Percent Effect [8] [%],Percent Effect [9] [%]
O=C(O)c1cc2c(nc1O)CC(c1cccc(Cl)c1)CC2=O (configuration not stated),-6.48,1.33,28.2,2.46,-5.7,-6.16,7.21,1.57,4.23,2.56,-9.15
Cc1cnn(CCNCc2ccccc2C#N)c1,-7.98,5.41,-2.49,6.11,-5.11,-0.554,5.21,14.9,-1.98,-1.22,1.22
O=C(Nc1cccc(CNCc2csc(Br)c2)c1)C1CC1,-8.41,23.7,-5.54,-1.24,5.32,2.16,7.19,37.8,3.45,25.9,-8.55
O=C1NCC2(CCCN(Cc3ccccc3F)C2)Oc2ccccc21 (configuration not stated),1.88,12.2,9.79,-6.32,-2.77,5.34,9.52,9.51,3.23,9.09,-14.2
O=C1OCCN1CCc1nc(-c2cc3c4c(c2)CC(=O)N4CCC3)cs1,-8.45,0,4.43,-2.26,-7.87,-0.712,9.97,47.2,0.971,0,-5.4
CC(c1ccc(F)c(F)c1)N1CCN(Cc2nccn2C)CC1 (configuration not stated),0.457,20.8,-8.62,5.23,-7.68,5.69,8.62,40.9,-5.83,-2.44,-9.27
CN(C)c1ncc(CN2CCC(c3nnsc3S(C)(=O)=O)CC2)cn1,-2.31,-1.35,11.6,-0.17,-3.36,0.232,4.37,12.1,3.23,1.3,-9.61
Cc1cccc(CN(Cc2ccc(C)o2)C2CC(C)(C)NC(C)(C)C2)n1,-4.93,9.46,9.39,-2.48,-6.13,-3.48,10.8,1.42,3.23,3.9,-0.669
Cn1cc(N2CC3(CCN(S(=O)(=O)C4CC4)C3)CC2=O)cn1 (configuration not stated),-2.73,18.7,-7.51,-0.00481,3.09,-11.3,10.6,-1.37,7.29,27.5,-13.5
CN(Cc1ncc(C(C)(C)C)o1)C1CCCN(c2cccnn2)C1 (configuration not stated),-2.8,15.2,-7.54,-5.13,3.49,2.66,13.2,2.64,12.3,16.5,-3.04
Fc1ccc(CNCC2OCCc3cn(CC4CC4)nc32)cc1 (configuration not stated),-3.44,0,12.4,6.39,2.05,-4.78,12.4,9.33,3.24,7.69,8.43
O=C(NCc1cccs1)[C@H]1CC[C@@H]2[C@@H](CCN2c2ncccn2)O1,-2.42,5.41,-0.805,-3.31,6.45,-0.833,18.9,18.7,8.91,18.3,-3.92
CCc1nc(C)c([C@H]2CN(C)C[C@@H]2C(=O)Nc2ccc(OC)cc2)[nH]1,-5.53,5.41,-1.46,2.65,1.16,-2.86,8.28,1.5,8.99,12.2,-4.67
CN(C)c1cc(CNC(=O)c2ccc(F)cc2F)ccn1,-4.79,28.6,-1.46,10.4,5.62,-1.78,8.11,8.43,5.83,24.4,-9.26
O=c1cc2c(nn1CN1CCN(c3cccc(Cl)c3)CC1)CCC2,-3.06,6.67,0.948,5.21,0.589,-6.87,19,4.05,6.35,12.8,-2.65
Cc1nc(C2CCCN(C(=O)C(C)(C)n3cc(Cl)cn3)C2)no1 (configuration not stated),-1.25,3.8,-0.545,3.13,2.77,3.23,0.343,-9.61,6.25,7.59,-13.7
O=C(CCN1CCCC1=O)NCc1cccnc1Oc1ccccc1,-6.95,-8.22,0.461,2.58,0.595,-1.2,4.88,-2.67,1.04,6.17,-1.4
O=C(c1cccnc1-n1cncn1)N1CCc2ccccc2C1,-1.58,16.2,-4,13.4,4.25,1.91,8.1,4.11,5.82,9.76,-2.56
O=C(c1cn(-c2cc(N3CCOCC3)ncn2)cn1)N1CCSCC1,-3.27,8.22,-3.63,4.82,1.18,4.09,25,8.07,9.68,15,-5.28
CN(CCNC(=O)NCc1ccncc1)C1CCCC1,-0.694,-5.41,-4.53,1.79,-3.3,0.401,-6.31,7.43,1.48,-1.24,2.18
COc1ncccc1NC(=O)C1CCS(=O)(=O)C1 (configuration not stated),-5.85,20.8,-1.47,-3.58,-5.99,-1.07,3.21,19.2,3.88,12.2,-9.93
Cn1cc2c(n1)C(CNC(=O)Cc1ccsc1)OCC2 (configuration not stated),-4.65,7.79,-2.5,-0.415,4.83,-7.1,2.26,7.06,2.12,3.85,-6.29
